Inconclusive results are not listed. The source made the active and inactive calls. Rule for the calls, unless noted: active = hit-call score of the fitted dose curve at least 0.9, where 1 is the maximum; inactive = score below 0.9.

In test [1] the target is THRB (gene 7068) (UniProt P10828). Kind of test: TOX21_TRB_BLA_Antagonist_Followup_ratio: Tox21 Thyroid Hormone Receptor beta Antagonism Beta-lactamase (BLA) Follow-Up Assay, Ratio (AID 2283958; active = hit-call score of the fitted dose curve at least 0.9, where 1 is the maximum). In short, it runs like this: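 Cells were plated and allowed to attach for 5 h, then dosed with compounds in DMSO at 11 concentrations for 18 h at 37C. Beta-lactamase reporter activity was measured via CCF4-AM FRET as the 460:530 nm ratio.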
Chain of THRB (gene 7068) (P10828 whole entry, looked up, the tested form may be a part): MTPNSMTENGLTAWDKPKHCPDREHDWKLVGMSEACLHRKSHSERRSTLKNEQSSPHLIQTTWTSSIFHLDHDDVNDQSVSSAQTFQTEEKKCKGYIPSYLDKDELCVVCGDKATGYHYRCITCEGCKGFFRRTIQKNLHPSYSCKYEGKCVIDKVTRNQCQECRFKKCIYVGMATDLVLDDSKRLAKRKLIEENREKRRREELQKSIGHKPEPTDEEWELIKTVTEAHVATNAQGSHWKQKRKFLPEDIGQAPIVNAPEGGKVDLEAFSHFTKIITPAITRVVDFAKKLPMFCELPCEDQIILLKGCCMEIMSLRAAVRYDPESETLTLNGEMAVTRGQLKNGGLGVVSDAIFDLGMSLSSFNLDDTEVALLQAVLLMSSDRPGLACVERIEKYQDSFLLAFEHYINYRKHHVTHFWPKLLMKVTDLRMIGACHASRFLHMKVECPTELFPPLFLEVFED

The nature of test [2]: TOX21_TRB_BLA_Antagonist_Followup_viability: Viability Assessment in the Tox21 Thyroid Hormone Receptor beta Antagonism Beta-lactamase (BLA) Follow-Up Assay (AID 2283961; active = hit-call score of the fitted dose curve at least 0.9, where 1 is the maximum). In outline:
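Viability read as CellTiter-Glo ATP luminescence (loss of signal = cytotoxicity) in the same plates as the TRβ-bla readout. TRβ-LBD/GAL4 UAS-bla HEK293T cells were exposed to compounds, 11 concentrations in triplicate, for 18 h at 37C/5% CO2.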

Test [3] addresses THRB (gene 7068) (UniProt P10828). Kind of test: TOX21_TRB_COA_Antagonist_Followup_ratio: Tox21 Thyroid Hormone Receptor beta Antagonism through Coactivator Recruitment Follow-Up Assay, Ratio (AID 2283967; active = hit-call score of the fitted dose curve at least 0.9, where 1 is the maximum). In short, it runs like this: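 Coactivator recruitment to the GST-tagged TRb ligand-binding domain (5.0 nM) was read as the 520/495 nm TR-FRET ratio, using 200 nM fluorescein SRC-2 peptide and 2 nM terbium anti-GST. Scaled between DMSO and T3 wells; loss of signal fitted.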

Test [4] concerns the target Retinoic acid receptor RXR-alpha (Homo sapiens) (UniProt P19793). Kind of test: TOX21_TR_RXR_BLA_Antagonist_Followup_ratio: Tox21 Thyroid Hormone Receptor beta Retinoid X Receptor alpha (RXRa) Antagonism Beta-lactamase (BLA) Follow-Up Assay, Ratio (AID 2283972; active = hit-call score of the fitted dose curve at least 0.9, where 1 is the maximum). In short, it runs like this:
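Beta-lactamase reporter readout as cleaved/uncleaved substrate ratio (460:530 nm) after 2 h substrate loading at room temperature. GAL4-RXRa bla HEK293T cells were exposed 16 h at 37C to 11-point compound series; loss of signal scored against DMSO baseline.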

Test [5] is described as follows: TOX21_TR_RXR_BLA_Antagonist_Followup_viability: Viability Assessment in the Tox21 Thyroid Hormone Receptor beta Retinoid X Receptor alpha (RXRa) Antagonism Beta-lactamase (BLA) Follow-Up Assay (AID 2283979; active = hit-call score of the fitted dose curve at least 0.9, where 1 is the maximum). In outline:
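Follow-up compounds (11 concentrations, triplicate) were incubated 16 h at 37C/5% CO2 with HEK293T RXRa-bla cells seeded at 2,500/well in charcoal-stripped-serum medium. ATP content by CellTiter-Glo luminescence gave viability; curves fitted in both directions against DMSO.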

Test [6] has as its target Nucleoli Translocation, AR (gene 367) (UniProt P10275). Kind of test: UPITT_HCI_U2OS_AR_TIF2_Nucleoli_Antagonist: University of Pittsburgh U2OS Androgen Receptor-Transcriptional Intermediary Factor 2 (AR-TIF2) Antagonism High Content Imaging Assay for Nucleoli Translocation (AID 2283997; active = hit-call score of the fitted dose curve at least 0.9, where 1 is the maximum). In short, it runs like this: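 Antagonism is read as loss of nucleolar AR-RFP signal relative to DHT, imaged in U2OS cells also carrying GFP-TIF2. Compounds screened at 20 uM final, 0.2% DMSO; primary actives retested in triplicate.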

Test [7] in a line: CCTE_Harrill_HTTr_Viability_DMEM_6hr: (Pilot) CCTE's 6-hour Cell Viability Assessment for the High-Throughput Transcriptomics (HTTr) Platform, in MCF-7 cells cultured in DMEM + 10% fetal bovine serum, Harrill Lab (AID 2283973). In outline:
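Propidium iodide uptake imaged by high-content analysis after six hours of chemical treatment in an eight-concentration series. Cells: MCF-7 grown in DMEM with 10% fetal bovine serum; DMSO as baseline.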

Test [8] can be described thus: CCTE_Harrill_HTTr_Viability_DMEM_12hr: (Pilot) CCTE's 12-hour Cell Viability Assessment for the High-Throughput Transcriptomics (HTTr) Platform, in MCF-7 cells cultured in DMEM + 10% fetal bovine serum, Harrill Lab (AID 2283974). In short, it runs like this: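 Propidium iodide dye exclusion imaged by high-content microscopy after 12 h chemical exposure (eight concentrations) of MCF-7 cells grown in DMEM plus 10% FBS; values fitted in both directions relative to DMSO.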

A short description of test [9]: CCTE_Harrill_HTTr_Viability_DMEM_24hr: (Pilot) CCTE's 24-hour Cell Viability Assessment for the High-Throughput Transcriptomics (HTTr) Platform, in MCF-7 cells cultured in DMEM + 10% fetal bovine serum, Harrill Lab (AID 2283975). In outline:
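Pilot study: propidium iodide dye exclusion, imaged by high content microscopy, after 24 h compound exposure (eight concentrations) in MCF-7 cultured in DMEM + 10% fetal bovine serum; DMSO served as negative control and baseline.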

Test [10] can be described thus: CCTE_Harrill_HTTr_Viability_PRF_DMEM_6hr: (Pilot) CCTE's 6-hour Cell Viability Assessment for the High-Throughput Transcriptomics (HTTr) Platform, in MCF-7 cells cultured phenol red-free DMEM + 10% charcoal-stripped fetal bovine serum, Harrill Lab (AID 2283976). In short, it runs like this: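 Membrane integrity by high-content imaging of propidium iodide uptake, six hours after dosing with eight concentrations. Cells: MCF-7 grown in phenol red-free DMEM plus 10% charcoal-stripped serum; DMSO serves as baseline for bidirectional fits.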

Test [11] is described as follows: CCTE_Harrill_HTTr_Viability_PRF_DMEM_12hr: (Pilot) CCTE's 12-hour Cell Viability Assessment for the High-Throughput Transcriptomics (HTTr) Platform, in MCF-7 cells cultured in phenol red-free DMEM + 10% charcoal-stripped fetal bovine serum, Harrill Lab (AID 2283977). In outline: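 Membrane integrity was scored via propidium iodide dye exclusion imaging, fitted in both directions relative to DMSO. Compounds ran as eight-point dilutions for 12 hours on MCF-7 grown in phenol red-free DMEM plus 10% charcoal-stripped serum.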

The nature of test [12]: CCTE_Harrill_HTTr_Viability_PRF_DMEM_24hr: (Pilot) CCTE's 24-hour Cell Viability Assessment for the High-Throughput Transcriptomics (HTTr) Platform, in MCF-7 cells cultured in phenol red-free DMEM + 10% charcoal-stripped fetal bovine serum, Harrill Lab (AID 2283980). In short, it runs like this:
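Propidium iodide exclusion imaged at 24 h after dosing scores viability; cells were MCF-7 grown in phenol red-free DMEM plus 10% charcoal-stripped serum, tested in eight concentrations, fitted in both directions against DMSO.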

Test [13] in a line: CCTE_Harrill_HTTr_Apoptosis_DMEM_6hr: (Pilot) CCTE's 6-hour Apoptosis Assessment for the High-Throughput Transcriptomics (HTTr) Platform, in MCF-7 cells cultured in DMEM + 10% fetal bovine serum, Harrill Lab (AID 2283981). In short, it runs like this: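 MCF-7 cells grown in DMEM + 10% FBS were exposed for 6 hours to an eight-point dilution series. CellEvent Caspase 3/7 Green signal was imaged; activity fitted bidirectionally against DMSO.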

Test [14] is described as follows: CCTE_Harrill_HTTr_Apoptosis_DMEM_12hr: (Pilot) CCTE's 12-hour Apoptosis Assessment for the High-Throughput Transcriptomics (HTTr) Platform, in MCF-7 cells cultured in DMEM + 10% fetal bovine serum, Harrill Lab (AID 2283982). In short, it runs like this:
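Caspase-3/7 activity was measured by high-content imaging (CellEvent Caspase 3/7 Green) after a 12-hour exposure of MCF-7 cells grown in DMEM with 10% FBS. Eight-point concentration series, fitted bidirectionally against vehicle.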

Test [15] can be described thus: CCTE_Harrill_HTTr_Apoptosis_DMEM_24hr: (Pilot) CCTE's 24-hour Apoptosis Assessment for the High-Throughput Transcriptomics (HTTr) Platform, in MCF-7 cells cultured in DMEM + 10% fetal bovine serum, Harrill Lab (AID 2283983). In outline:
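Caspase-3/7 activity read by high-content imaging (CellEvent Green reagent) 24 h after dosing. MCF-7 cells grown in DMEM with 10% FBS received an eight-point concentration series; fits were bidirectional versus DMSO.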

Test [16] is described as follows: CCTE_Harrill_HTTr_Apoptosis_PRF_DMEM_6hr: (Pilot) CCTE's 6-hour Apoptosis Assessment for the High-Throughput Transcriptomics (HTTr) Platform, in MCF-7 cells cultured phenol red-free DMEM + 10% charcoal-stripped fetal bovine serum, Harrill Lab (AID 2283984). In outline: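 Caspase-3/7 activity (CellEvent Green) read by high-content imaging 6 h after dosing, eight concentrations. Cells: MCF-7, phenol red-free DMEM with 10% charcoal-stripped serum. Curves fit both directions against DMSO.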

Test [17] in a line: CCTE_Harrill_HTTr_Apoptosis_PRF_DMEM_12hr: (Pilot) CCTE's 12-hour Apoptosis Assessment for the High-Throughput Transcriptomics (HTTr) Platform, in MCF-7 cells cultured in phenol red-free DMEM + 10% charcoal-stripped fetal bovine serum, Harrill Lab (AID 2283985). In outline:
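Caspase-3/7 activity by CellEvent Green high content imaging after 12 h compound exposure (eight concentrations) in MCF-7 grown in phenol red-free DMEM plus 10% charcoal-stripped serum; DMSO as baseline.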

Test [18] in a line: CCTE_Harrill_HTTr_Apoptosis_PRF_DMEM_24hr: (Pilot) CCTE's 24-hour Apoptosis Assessment for the High-Throughput Transcriptomics (HTTr) Platform, in MCF-7 cells cultured in phenol red-free DMEM + 10% charcoal-stripped fetal bovine serum, Harrill Lab (AID 2283986). In outline: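 Eight concentrations tested for 24 h on MCF-7 grown in charcoal-stripped serum, phenol red-free DMEM. High content imaging of CellEvent Caspase 3/7 Green signal gives apoptosis read-out, fitted both ways relative to DMSO.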

A further test has as its target THRA (gene 7067) (UniProt P10827). Kind of test: TOX21_TRA_COA_Antagonist_Followup_ratio: Tox21 Thyroid Hormone Receptor alpha Antagonism through Coactivator Recruitment Follow-Up Assay, Ratio (AID 2283953; active = hit-call score of the fitted dose curve at least 0.9, where 1 is the maximum). In short, it runs like this:
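GST-TRα LBD 2.5 nM, BSA 0.10%, + cpd; then FITC-SRC-2 peptide 200 nM + Tb-anti-GST Ab 2 nM. TR-FRET ratio 520/495 nm. Norm: DMSO = 0%, T3 = 100%.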

Chain of Nucleoli Translocation, AR (gene 367) (P10275 whole entry, looked up): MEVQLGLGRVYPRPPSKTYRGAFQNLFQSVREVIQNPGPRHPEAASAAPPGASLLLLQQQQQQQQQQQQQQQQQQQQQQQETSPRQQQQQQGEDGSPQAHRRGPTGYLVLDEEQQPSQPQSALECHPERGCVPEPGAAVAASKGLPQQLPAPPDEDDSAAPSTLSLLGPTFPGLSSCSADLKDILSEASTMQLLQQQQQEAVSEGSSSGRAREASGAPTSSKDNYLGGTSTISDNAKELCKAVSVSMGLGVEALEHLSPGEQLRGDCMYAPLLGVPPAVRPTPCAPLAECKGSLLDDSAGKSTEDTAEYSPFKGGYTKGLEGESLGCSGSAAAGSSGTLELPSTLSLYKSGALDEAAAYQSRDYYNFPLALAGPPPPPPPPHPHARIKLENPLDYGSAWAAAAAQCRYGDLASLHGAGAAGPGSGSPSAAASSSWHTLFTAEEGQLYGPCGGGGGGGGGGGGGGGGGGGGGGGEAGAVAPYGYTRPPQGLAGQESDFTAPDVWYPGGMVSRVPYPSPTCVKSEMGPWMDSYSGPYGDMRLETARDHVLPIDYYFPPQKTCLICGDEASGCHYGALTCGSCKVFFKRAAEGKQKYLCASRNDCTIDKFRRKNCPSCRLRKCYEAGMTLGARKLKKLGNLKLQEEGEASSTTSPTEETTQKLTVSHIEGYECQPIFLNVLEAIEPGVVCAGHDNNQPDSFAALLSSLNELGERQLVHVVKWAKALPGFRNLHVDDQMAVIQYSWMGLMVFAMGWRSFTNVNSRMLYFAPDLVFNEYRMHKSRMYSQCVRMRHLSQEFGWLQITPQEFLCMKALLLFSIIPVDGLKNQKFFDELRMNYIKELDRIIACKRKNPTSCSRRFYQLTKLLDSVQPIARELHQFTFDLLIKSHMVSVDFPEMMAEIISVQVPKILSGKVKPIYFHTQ
Chain of Retinoic acid receptor RXR-alpha (Homo sapiens) (P19793 whole entry, looked up, the tested form may be a part): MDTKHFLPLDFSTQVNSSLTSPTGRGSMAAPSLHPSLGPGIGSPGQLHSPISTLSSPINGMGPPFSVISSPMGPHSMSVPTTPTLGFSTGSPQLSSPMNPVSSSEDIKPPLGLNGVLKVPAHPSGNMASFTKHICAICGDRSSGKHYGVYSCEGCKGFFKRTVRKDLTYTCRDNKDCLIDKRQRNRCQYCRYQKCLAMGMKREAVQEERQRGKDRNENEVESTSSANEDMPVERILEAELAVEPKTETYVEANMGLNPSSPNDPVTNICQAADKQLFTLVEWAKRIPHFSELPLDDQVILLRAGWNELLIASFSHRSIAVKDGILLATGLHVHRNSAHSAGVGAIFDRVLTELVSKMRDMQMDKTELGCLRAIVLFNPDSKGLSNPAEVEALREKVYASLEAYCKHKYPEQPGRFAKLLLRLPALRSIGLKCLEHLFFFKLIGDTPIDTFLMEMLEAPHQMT
Chain of THRA (gene 7067) (P10827 whole entry, looked up, the tested form may be a part): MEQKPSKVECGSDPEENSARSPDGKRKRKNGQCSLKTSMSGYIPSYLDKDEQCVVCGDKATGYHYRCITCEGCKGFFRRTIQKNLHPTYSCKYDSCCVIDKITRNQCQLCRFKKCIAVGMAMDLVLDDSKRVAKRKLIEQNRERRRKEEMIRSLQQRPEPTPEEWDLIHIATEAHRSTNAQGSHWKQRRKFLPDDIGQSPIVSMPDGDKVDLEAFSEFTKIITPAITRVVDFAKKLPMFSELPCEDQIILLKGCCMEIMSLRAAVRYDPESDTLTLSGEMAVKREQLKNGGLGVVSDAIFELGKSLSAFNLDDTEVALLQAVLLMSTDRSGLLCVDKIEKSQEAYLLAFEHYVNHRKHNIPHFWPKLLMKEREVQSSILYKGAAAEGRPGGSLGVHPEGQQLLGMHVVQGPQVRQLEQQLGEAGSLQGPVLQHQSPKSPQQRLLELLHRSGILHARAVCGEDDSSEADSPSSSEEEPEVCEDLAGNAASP

Take `CCc1nn(C)c(C(=O)NCc2ccc(C(C)(C)C)cc2)c1Cl`: the outcome (with THRB (gene 7068) [1]; with THRB (gene 7068) [3]; in test [4]) was inactive. The AC50 (as a rule, the concentration giving half of the maximal activity seen) in test [2] is 4.69 µM (active); in test [5], 7.74 µM (active).
As for `CC(C)(C)c1ccc(CSc2cnn(C(C)(C)C)c(=O)c2Cl)cc1`, the compound was called inactive in [2] and in [5].
With `N#Cc1cc(Br)c(O)c(Br)c1`, the outcome in test [6] was inactive.
As for `CCNc1nc(Cl)nc(NC(C)C)n1`, the result in test [7], in test [8], in test [9], in test [10], in [11] and in test [12] was inactive. Besides, the outcome in test [13], in test [14], in test [15], in test [16], in [17] and in [18] was inactive.
With `CS/C(C)=N/OC(=O)N(C)SN(C)C(=O)O/N=C(\C)SC`, the AC50 in [6] is 21.7 µM (active).
Turning to `CCON=C(CC)C1=C(O)CC(c2c(C)cc(C)cc2C)CC1=O` (stereo unspecified), the compound was classed as inactive in test [6].
For `CO/C=C(/C(=O)OC)c1ccccc1Oc1cc(Oc2ccccc2C#N)ncn1`, the outcome (with THRA (gene 7067); with THRB (gene 7068) [1]; in the test with THRB (gene 7068) [3]; in test [4]; in [5]; in [6]) was inactive. In test [2], the AC50 was 38.1 µM (active).
Turning to `N#CC(CCc1ccc(Cl)cc1)(Cn1cncn1)c1ccccc1` (stereo unspecified), the result in test [6] was inactive.
For the compound `CC(C)Oc1cc(-n2nc(C(C)(C)C)oc2=O)c(Cl)cc1Cl`, the outcome in test [6] was inactive.
With `CN(C)C(=S)SSC(=S)N(C)C`, the result (in the test with THRA (gene 7067); with THRB (gene 7068) [1]; in test [2]; with THRB (gene 7068) [3]; in test [7]; in [8]) was inactive. In addition, the result in [10], in test [11], in [5], in test [13], in test [14] and in test [16] was inactive. The result in test [17] and in test [18] was inactive. Besides, the AC50 in test [9] was 54.6 µM (active); in [12], 46.7 µM (active); in [15], 80.6 µM (active); in test [6] it was 12.6 µM (active).
Regarding `C=CC1(C)OC(=O)N(c2cc(Cl)cc(Cl)c2)C1=O` (stereo unspecified), the outcome in test [7], in test [8], in [9], in test [10], in test [11] and in [12] was inactive. The result in [13], in [14], in test [15], in test [16], in test [17] and in test [18] was inactive.

The record behind these values is PubChem BioAssay (EPA / NIEHS).
